Compounds with a hit are over-represented: about 2.7% of the library has one in this group of screens.
HIF-2a inh: inhibitors of HIF-2a; 786-0 RCC cells HIF-2a reporter, luciferase luminescence, overnight; inhibition, % at 18.8 µM; 0.72% of 360,000 active; AID 624352;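 active = inhibition of the luminescence signal of 40% or more relative to plate controls, in a single-dose primary screen at 18.75 µM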
Shn3 3UTR inh: Schnurri-3 reporter inhibition in Clone20 osteoblasts. Clone20 osteoblast Shn3 3'UTR firefly luciferase, 24 h. inhibition, % at 12.5 µM. 0.52% of 360,000 active. AID 588674;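 active = mean inhibition of at least 75% with every replicate also reaching 75%; inconclusive = mean inhibition at least 75% but some replicate below; inactive = mean inhibition below 75%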;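 note: 0% = median of neutral control wells and 100% = pilot-screen positive control compound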
Peg3 promoter: Peg3 promoter activity inhibition | 1.7% of 360,000 active | AID 588405 | inhibition, % at 20 µM | HeLa PEG-Prom luciferase reporter, luminescence, overnight;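 active = inhibition of at least 50% at 20 µM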
TRPM1 prom inh: MITF TRPM1 promoter inhibition in SK-MEL-5 cells | SK-MEL-5 TRPM1 promoter luciferase, 24 h | inhibition, % at 12.5 µM | 0.83% of 330,000 active | AID 488899;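 active = mean inhibition across replicates of 60% or more, whatever share of single replicates reaches that level; inconclusive = some that reach 60%, reason not given; inactive = mean inhibition across replicates below 60%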
CF NFkB block: blocks PAF-induced NF-kB reporter in cystic fibrosis cells. KKLEB NF-kB-GFP reporter, GFP fluorescence overnight. inhibition, % at 5 µM. 0.86% of 360,000 active. AID 588850;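 active = at least 50% inhibition at 5 µM, scaled per plate between neutral and stimulator controls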;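 note: PAF is a Pseudomonas aeruginosa culture filtrate used as stimulus; plate controls were PAF-stimulated DMSO wells for no effect and unstimulated DMSO wells for full effect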
KKLEB tox: CF airway cell cytotoxicity counter-screen. KKLEB CF airway cells viability, ATPlite luminescence, overnight; active compounds read low; cells stimulated with P. aeruginosa culture filtrate. 0.36% of 360,000 active. AID 602141. activity change (cytotoxicity), % at 5 µM;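 active = corrected activity change at or below -50% at 5 µM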
* = called active by the depositor; ? = inconclusive; nt = no result given.

SMILES | HIF-2a inh | Shn3 3UTR inh | Peg3 promoter | TRPM1 prom inh | CF NFkB block | KKLEB tox
COc1ccc(/C=C2\C(=O)N(c3c(Cl)cc(Cl)cc3Cl)N=C2NC(=O)c2cccc([N+](=O)[O-])c2)cc1 | 44.9* | 63.2 | 76.5* | 19.5 | -14.6 | -0.8
COc1ccccc1-n1c(SCC(=O)N2CCCCC2)nc(O)c(Cc2ccccc2)c1=O | 2.4 | -4.2 | 97.0* | -4.5 | -20.9 | 9.5
Cc1cc(NC(=O)C2CCCCC2)nc2c1c(=O)oc1ccccc12 | -11.8 | 18.2 | 50.9* | 9.2 | -37.9 | 5.4
CCN(CCNCC(O)COc1ccccc1C(C)C)c1cccc(C)c1 (configuration not stated) | 7.4 | 22.3 | 93.4* | -6.8 | 20.2 | -5.4
CC(=O)N(C)c1ccc(OCC(O)Cn2c(C)nc3ccccc32)cc1 (configuration not stated) | 16.1 | 70.6 | 9.8 | 15.6 | -14.7 | -7.2
CC1CCCCN1S(=O)(=O)c1ccc(S(=O)(=O)N2CCN(c3ccccc3)CC2)cc1 (configuration not stated) | 8.9 | 10.0 | 58.8* | 12.7 | 14.2 | -14.1
CC1=C/C(=N\OS(=O)(=O)c2ccccc2)C(C(C)C)=CC1=O | 29.5 | 67.8 | 95.7* | 9.5 | 4.4 | 9.8
CCOc1cc(/C=C2\CCC/C(=C\c3cc(Cl)c(O)c(OCC)c3)C2=O)cc(Cl)c1O | 89.3* | 69.6 | 80.8* | 71.6* | 51.7* | -50.3*
CC1=C(C(=O)Nc2ccc(C)cc2C)C(c2cccc([N+](=O)[O-])c2)n2nc(C(=O)OC(C)C)nc2N1 (configuration not stated) | 19.8 | 17.8 | 80.9* | 6.7 | -13.6 | -24.8
COc1cc2nc(N(CCCN(C)C)C(=O)c3ccc(S(=O)(=O)N4CCc5ccccc5C4)cc3)sc2cc1OC | -3.7 | -26.6 | 36.3 | 11.8 | -3.1 | -1.7
Cc1cc(C)nc(/N=C(\N)Nc2ccc(OCCC(C)C)cc2)n1 | 2.9 | 63.6 | 106.6* | 65.1* | -6.3 | 0.8
CN[C@H]1CC[C@@H](c2ccc(Cl)c(Cl)c2)c2ccccc21 | -27.2 | 1.2 | 95.0* | 19.7 | 7.7 | nt
Cc1nc2ccc([N+](=O)[O-])cc2c(=O)n1Cc1ccc(F)cc1 | 16.9 | -9.7 | 23.6 | 1.9 | -6.1 | 1.5
Cc1ccc(S(=O)(=O)N2CCOCC2)cc1NC(=O)CN1CCN(C)CC1 | 10.7 | -18.8 | 8.2 | -3.6 | 2.1 | -10.5
CCOC(=O)Cc1csc(N/N=C\c2cccc(Br)c2)n1 | 16.0 | 9.7 | -50.4 | 6.7 | -1.0 | -2.4
Cc1cc(C(=O)OCC(=O)Nc2c(Cl)cccc2Cl)c(C)o1 | 11.9 | 3.7 | 10.7 | -9.4 | -0.6 | -7.6
Cc1ccc2c(Cl)c(C(=O)NCCCN3CCOCC3)sc2c1 | -109.1 | -37.5 | -110.7 | nt | -9.2 | -0.9
Cc1nn(Cc2c(Cl)cccc2Cl)c(C)c1NC(=O)c1cnn2c(C(F)F)cc(-c3ccccc3)nc12 | -1.1 | 31.0 | 17.4 | 13.8 | 45.3 | -34.2
O=C(NC1CCCC1)C1CCN(C(=O)c2cc(Cl)ccc2Cl)CC1 | 2.6 | 0.3 | 13.7 | 0.4 | -10.6 | -8.3
Cc1ccc(N2C(=O)c3cccc4c([N+](=O)[O-])ccc(c34)C2=O)c2cccnc12 | 20.4 | 92.2* | 63.5* | 74.2* | 19.8 | -2.3
Cc1ccc(C)c(NC(=O)CN(C)C(=O)c2cccc(S(=O)(=O)N3CCN(Cc4ccccc4)CC3)c2)c1 | 16.8 | 86.9* | 20.5 | 11.2 | 4.2 | -6.4
C=CCOc1ccc(C2/C(=C(/O)c3ccc(OC)cc3)C(=O)C(=O)N2CCN2CCNCC2)cc1 (configuration not stated) | 14.7 | -40.4 | -4.8 | 6.5 | 6.0 | 5.9
CCN1C(N(C)CCc2c[nH]c3ccccc23)=N[C@@H](c2cccc(C(F)(F)F)c2)C(C(=O)OC)=C1C | 7.3 | 2.2 | 111.1* | -5.7 | 23.0 | -23.8
COc1ccc(Cl)cc1C(Nc1cccnc1)c1ccc2cccnc2c1O (configuration not stated) | 31.5 | 77.8 | 34.7 | 28.6 | 11.0 | -43.6
Cn1c(=O)[nH]c(N)c(Br)c1=O | 3.2 | ? | -7.8 | 5.6 | -9.2 | 18.4
SMILES | HIF-2a inh | Shn3 3UTR inh | Peg3 promoter | TRPM1 prom inh | CF NFkB block | KKLEB tox
CC(=O)N1CCN(c2ccc(NC(=O)c3cccc([N+](=O)[O-])c3)cc2)CC1 | -32.4 | 4.2 | -26.9 | 9.6 | 1.8 | -0.1
COc1ccc2[nH]c3c(N4CCN(Cc5ccc6c(c5)OCO6)CC4)ncnc3c2c1 | 26.1 | 60.0 | 54.8* | 5.3 | 1.8 | -13.8
CCCCn1c(CCl)nc2cc(S(=O)(=O)N3CCOCC3)ccc21 | 10.3 | -7.4 | 57.9* | 49.3 | 44.7 | 14.3
CC1Cc2ccccc2N1C(=O)c1cc2sccc2n1Cc1ccc(F)cc1 (configuration not stated) | 19.7 | 16.1 | 54.0* | 13.2 | 16.9 | -7.0
COc1ccccc1-c1csc2ncnc(Sc3nnnn3C)c12 | 19.6 | 13.2 | 30.9 | 2.4 | 10.1 | -13.5
Cc1ccc(OCC(=O)Nc2ccc(Cl)cc2)c(-n2nc3ccccc3n2)c1 | -3.5 | 30.3 | 47.5 | -4.2 | 70.3* | -70.4*
